{
  "source": "paper PMC7862700",
  "about": "“An all-to-all approach to the identification of sequence-specific readers for epigenetic DNA modifications on cytosine”",
  "experiment_in_all_cases": "DAPPL (digital affinity profiling via proximity ligation, sequencing); 10 mM Tris-HCl pH 7.5, 50 mM NaCl, 1 mM DTT, 4% glycerol, room temperature, 30 min; GST-TFs on glutathione beads, 16-mer random dsDNA library, 0.1% formaldehyde crosslink after washing; high values mean tight binding",
  "details_in_all_cases": "protein: recombinant; tags: N-terminal GST; dsDNA, one strand shown",
  "key": {"FLI1": {"biological_target": "T1, FLI1 (Homo sapiens, UniProt Q01543 1-452)", "T1 sequence": "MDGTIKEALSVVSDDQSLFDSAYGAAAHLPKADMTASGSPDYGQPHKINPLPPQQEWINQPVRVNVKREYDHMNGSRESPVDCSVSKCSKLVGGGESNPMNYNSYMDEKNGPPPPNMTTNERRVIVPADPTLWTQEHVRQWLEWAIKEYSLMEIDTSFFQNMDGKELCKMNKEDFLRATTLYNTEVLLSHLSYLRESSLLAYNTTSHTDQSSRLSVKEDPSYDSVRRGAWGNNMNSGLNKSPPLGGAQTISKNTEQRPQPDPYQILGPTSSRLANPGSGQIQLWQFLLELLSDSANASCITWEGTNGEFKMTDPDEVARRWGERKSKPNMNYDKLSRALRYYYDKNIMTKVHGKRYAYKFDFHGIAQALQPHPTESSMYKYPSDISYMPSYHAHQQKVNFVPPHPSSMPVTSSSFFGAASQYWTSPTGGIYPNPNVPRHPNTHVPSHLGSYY", "in_short": "(§1)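 The binding signal reported is, for every hexamer, its read frequency for a factor over its read frequency for the tag-only sample. Reads came from pools of yeast-expressed, GST-fused human transcription factors on glutathione beads, barcoded with DNA and mixed with that sample, which were incubated with 200 nmole of a random double-stranded 16-mer DNA library in Tris/NaCl/DTT/glycerol buffer at room temperature for 30 min. After washing, the pools were crosslinked with 0.1% formaldehyde, proximity-ligated with BsaI/T4 ligase for 1 h at 37 °C, PCR-amplified and sequenced on an Illumina NextSeq500.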"}, "ELK1": {"biological_target": "T2, ELK1 (Homo sapiens, UniProt P19419 1-428)", "T2 sequence": "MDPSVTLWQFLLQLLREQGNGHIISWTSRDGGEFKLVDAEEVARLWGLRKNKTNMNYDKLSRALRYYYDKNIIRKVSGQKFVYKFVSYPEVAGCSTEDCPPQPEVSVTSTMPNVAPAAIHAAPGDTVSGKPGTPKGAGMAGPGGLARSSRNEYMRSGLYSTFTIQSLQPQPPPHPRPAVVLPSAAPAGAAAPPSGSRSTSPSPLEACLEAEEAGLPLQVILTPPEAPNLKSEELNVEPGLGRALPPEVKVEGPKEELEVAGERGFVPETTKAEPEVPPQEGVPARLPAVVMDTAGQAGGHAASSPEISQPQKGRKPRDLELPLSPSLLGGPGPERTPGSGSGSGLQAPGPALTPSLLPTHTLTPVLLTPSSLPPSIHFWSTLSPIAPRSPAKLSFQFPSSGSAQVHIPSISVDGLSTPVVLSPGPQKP", "in_short": "as §1"}, "GABPA": {"biological_target": "T3, GABPA (Homo sapiens, UniProt Q06546 1-454)", "T3 sequence": "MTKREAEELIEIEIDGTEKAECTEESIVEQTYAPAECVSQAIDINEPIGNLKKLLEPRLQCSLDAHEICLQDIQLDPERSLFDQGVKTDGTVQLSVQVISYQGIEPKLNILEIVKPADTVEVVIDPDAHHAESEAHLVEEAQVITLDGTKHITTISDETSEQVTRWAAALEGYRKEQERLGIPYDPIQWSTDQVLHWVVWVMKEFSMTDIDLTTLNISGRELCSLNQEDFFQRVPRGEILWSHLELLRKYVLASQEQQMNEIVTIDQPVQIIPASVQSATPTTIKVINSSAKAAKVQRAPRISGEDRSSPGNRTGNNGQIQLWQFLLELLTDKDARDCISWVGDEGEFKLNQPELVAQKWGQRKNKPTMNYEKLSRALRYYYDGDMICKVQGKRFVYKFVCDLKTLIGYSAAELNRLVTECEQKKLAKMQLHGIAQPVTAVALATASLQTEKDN", "in_short": "as §1"}, "ERG": {"biological_target": "T4, ERG (Homo sapiens, UniProt P11308 1-479)", "T4 sequence": "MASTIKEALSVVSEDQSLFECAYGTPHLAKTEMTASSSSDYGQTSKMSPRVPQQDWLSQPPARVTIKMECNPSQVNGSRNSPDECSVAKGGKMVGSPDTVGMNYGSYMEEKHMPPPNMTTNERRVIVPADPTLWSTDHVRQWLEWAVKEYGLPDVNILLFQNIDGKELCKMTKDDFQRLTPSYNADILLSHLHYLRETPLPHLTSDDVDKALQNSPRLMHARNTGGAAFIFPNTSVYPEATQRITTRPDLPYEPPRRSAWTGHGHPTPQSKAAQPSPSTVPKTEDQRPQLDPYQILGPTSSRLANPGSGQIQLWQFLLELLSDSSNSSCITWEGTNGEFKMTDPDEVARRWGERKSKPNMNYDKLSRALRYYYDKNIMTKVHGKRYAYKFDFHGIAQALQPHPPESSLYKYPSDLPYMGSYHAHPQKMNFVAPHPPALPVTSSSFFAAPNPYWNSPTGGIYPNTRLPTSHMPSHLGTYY", "in_short": "as §1"}, "ELF1": {"biological_target": "ELF1 (Homo sapiens, UniProt P32519 1-619)", "sequence (P32519 whole entry)": "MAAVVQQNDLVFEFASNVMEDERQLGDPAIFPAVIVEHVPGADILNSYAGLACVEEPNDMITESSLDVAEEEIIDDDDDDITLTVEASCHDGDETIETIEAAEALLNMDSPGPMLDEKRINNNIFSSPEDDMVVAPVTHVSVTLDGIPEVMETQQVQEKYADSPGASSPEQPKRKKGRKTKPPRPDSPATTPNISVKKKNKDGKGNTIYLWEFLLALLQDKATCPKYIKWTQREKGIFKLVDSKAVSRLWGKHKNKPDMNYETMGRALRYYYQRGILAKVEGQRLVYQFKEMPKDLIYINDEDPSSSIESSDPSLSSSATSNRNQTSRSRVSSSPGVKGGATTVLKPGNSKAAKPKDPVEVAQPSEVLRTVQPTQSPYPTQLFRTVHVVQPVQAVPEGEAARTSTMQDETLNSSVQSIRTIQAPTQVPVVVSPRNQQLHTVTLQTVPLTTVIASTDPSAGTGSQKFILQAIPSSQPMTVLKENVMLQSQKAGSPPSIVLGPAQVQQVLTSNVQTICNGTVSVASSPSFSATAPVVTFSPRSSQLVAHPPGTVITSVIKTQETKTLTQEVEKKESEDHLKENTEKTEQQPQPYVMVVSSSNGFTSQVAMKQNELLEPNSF", "in_short": "as §1"}, "EHF": {"biological_target": "T5, EHF (Homo sapiens, UniProt Q9NZC4 1-300)", "T5 sequence": "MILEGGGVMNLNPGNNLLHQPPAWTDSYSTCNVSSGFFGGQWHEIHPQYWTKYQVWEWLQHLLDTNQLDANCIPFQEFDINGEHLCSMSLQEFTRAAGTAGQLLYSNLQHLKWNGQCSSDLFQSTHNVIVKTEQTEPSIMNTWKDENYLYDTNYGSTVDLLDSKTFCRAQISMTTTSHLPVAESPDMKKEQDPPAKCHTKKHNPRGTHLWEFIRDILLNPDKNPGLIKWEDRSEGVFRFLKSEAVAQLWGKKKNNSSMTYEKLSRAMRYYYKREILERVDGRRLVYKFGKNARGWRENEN", "in_short": "as §1"}, "SPI1": {"biological_target": "SPI1 (Homo sapiens, UniProt P17947 1-270)", "in_short": "as §1"}, "SPIB": {"biological_target": "SPIB (Homo sapiens, UniProt Q01892 1-262)", "sequence (Q01892 whole entry)": "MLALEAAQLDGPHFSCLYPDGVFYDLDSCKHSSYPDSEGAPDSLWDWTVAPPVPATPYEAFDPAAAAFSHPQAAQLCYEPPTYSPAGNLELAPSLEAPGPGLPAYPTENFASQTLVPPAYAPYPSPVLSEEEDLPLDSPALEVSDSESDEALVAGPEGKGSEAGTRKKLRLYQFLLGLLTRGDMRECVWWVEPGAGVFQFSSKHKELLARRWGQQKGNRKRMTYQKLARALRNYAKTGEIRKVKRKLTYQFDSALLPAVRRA", "in_short": "as §1"}, "ELK3": {"biological_target": "T6, ELK3 (Homo sapiens, UniProt P41970 1-407)", "T6 sequence": "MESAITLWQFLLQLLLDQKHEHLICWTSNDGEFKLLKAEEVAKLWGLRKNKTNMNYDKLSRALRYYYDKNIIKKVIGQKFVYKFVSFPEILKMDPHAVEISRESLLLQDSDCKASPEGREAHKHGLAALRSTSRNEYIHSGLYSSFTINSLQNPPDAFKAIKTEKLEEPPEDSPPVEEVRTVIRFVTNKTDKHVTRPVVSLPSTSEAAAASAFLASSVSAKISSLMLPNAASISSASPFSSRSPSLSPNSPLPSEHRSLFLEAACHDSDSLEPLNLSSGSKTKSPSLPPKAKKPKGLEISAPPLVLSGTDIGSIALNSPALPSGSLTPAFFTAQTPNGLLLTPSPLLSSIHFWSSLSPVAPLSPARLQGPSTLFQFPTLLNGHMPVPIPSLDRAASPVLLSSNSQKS", "in_short": "as §1"}},
  "data": [
    {"sequence": "AAGTAA", "values": [
      {"measurement": "binding signal", "setting": "FLI1", "result": "1.17 fold enrichment (6-mer frequency, TF over GST control)"},
      {"measurement": "binding signal", "setting": "ELK1", "result": "1.25 fold enrichment (6-mer frequency, TF over GST control)"},
      {"measurement": "binding signal", "setting": "GABPA", "result": "1.3 fold enrichment (6-mer frequency, TF over GST control)"},
      {"measurement": "binding signal", "setting": "ERG", "result": "1.25 fold enrichment (6-mer frequency, TF over GST control)"},
      {"measurement": "binding signal", "setting": "ELF1", "result": "1.27 fold enrichment (6-mer frequency, TF over GST control)"},
      {"measurement": "binding signal", "setting": "EHF", "result": "1.3 fold enrichment (6-mer frequency, TF over GST control)"},
      {"measurement": "binding signal", "setting": "SPI1", "result": "1.34 fold enrichment (6-mer frequency, TF over GST control)"},
      {"measurement": "binding signal", "setting": "SPIB", "result": "1.22 fold enrichment (6-mer frequency, TF over GST control)"},
      {"measurement": "binding signal", "setting": "ELK3", "result": "1.27 fold enrichment (6-mer frequency, TF over GST control)"}
    ]}
  ]
}
